Test results: PubChem BioAssay AID1850 (Southern Research Specialized Biocontainment Screening …, 2009)
Screen size: about 310,000 compounds; about 1,000 (0.32%) were called active. How the calls were made is not given here. A selection follows. Results with a measured potency or affinity are listed apart.

Test: PhoP regulon inhibitors, Salmonella typhi PhoP promoter GFP reporter, confirmatory (AID 1850);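 further: 0% = induced wells with vehicle and 100% = uninduced wells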
Settings: fluorescence, 4 h, at 50 µM, active compounds read high
For CCN(CC)CCNCc1cc(Br)ccc1OCC(=O)NCc1ccccc1, the inhibition was -28.2% (inactive). In the case of CCCNCc1cc(Br)ccc1OCC(=O)NCCc1ccccc1, the inhibition was -3.03% (inactive). With CCOc1ccccc1CNC(=O)Cn1ccc2cc(S(=O)(=O)N3CCCC3)ccc21 the inhibition was 3.38% (inactive). For Cc1c(C(=O)NC(Cc2ccccc2)c2nc3ccccc3[nH]2)cccc1[N+](=O)[O-] (stereo not drawn), the inhibition was -6.76% (inactive). For O=Nc1c(O)n(Cc2ccccc2)c2ccccc12, the inhibition was -9.56% (inactive). With O=Nc1c(O)[nH]c2c(F)cccc12 the inhibition was -3.73% (inactive). With CCOC(=O)CC(c1ccc(N)cc1)n1c(C)ccc1C (stereo not drawn) the inhibition was -3.47% (inactive). For COc1ccc(Cc2noc(CN3CCCC(C(=O)c4cccs4)C3)n2)cc1OC (stereo not drawn), the inhibition was -18.4% (inactive). For CCn1c(SCC(=O)NC2CCS(=O)(=O)C2)nnc1-c1ccccc1 (stereo not drawn), the inhibition was 3.32% (inactive). In the case of Cc1nnc(SCC(=O)NC2CCS(=O)(=O)C2)n1-c1ccccc1 (stereo not drawn), the inhibition was 6.38% (inactive). For CN(C)c1nc(SCC(=O)Nc2ccccc2)nc(N2CCOCC2)n1, the inhibition was 3.38% (inactive). With O=C1CN(Cc2cc(=O)oc3cc4c(cc23)CCC4)CCN1 the inhibition was -4.78% (inactive). In the case of CC1(C)C(=O)Nc2ccccc2N1C(=O)COC(=O)/C=C/c1ccc(OC(F)F)cc1, the inhibition was -3.59% (inactive). With COc1cccc(C(C(=O)NC2CCCCC2)N(C(=O)Cc2cccs2)c2ccc(-n3cnnn3)c(OC)c2)c1 (stereo not drawn) the inhibition was -9.92% (inactive). In the case of N#C/C(=C\c1ccccc1)C(=O)NC1CC1, the inhibition was 2.22% (inactive). With CC1CC(NC(=O)/C(C#N)=C/c2ccc[nH]2)CC(C)(C)C1 (stereo not drawn) the inhibition was 5.38% (inactive). For COc1ccc(-n2nc(C(=O)NCC(=O)N3CCN(c4ccccc4)CC3)c3ccccc3c2=O)c(OC)c1, the inhibition was 3.7% (inactive). For CC(C)CCNc1nc(N2CCCC2)c2c(c1C#N)CCN(C)C2, the inhibition was 19.4% (inactive). For CCCCCNc1nc(NCCCO)c(C#N)c2c1CN(C)CC2, the inhibition was -3.01% (inactive). For CC1(c2ccc(Cl)cc2Cl)NC(=O)N(CC(=O)Nc2ccc3[nH]c(=O)[nH]c3c2)C1=O (stereo not drawn), the inhibition was -3.74% (inactive). For COc1ccc(CNC(=O)C2CCCN(S(=O)(=O)N3CCC(C)CC3)C2)c(OC)c1 (stereo not drawn), the inhibition was -14.4% (inactive). In the case of CCN(CC)C(=O)c1sc(N2C(=O)Nc3ccccc3N2O)c(C(=O)OC)c1C, the inhibition was -7.07% (inactive). For Cc1ccc(N2C(=O)CC(Sc3ncccc3C(=O)O)C2=O)cc1 (stereo not drawn), the inhibition was -7.58% (inactive). With NC1=NC2(CCCCC2)N=C(Nc2ccc(F)cc2F)N1 the inhibition was 19% (inactive). In the case of CCOc1ccc(NC2=NC(C)(C)N=C(N)N2)cc1, the inhibition was 5.96% (inactive). With CCCCOc1ccc(N2C(N)=NC(N)=NC23CCCCC3)cc1 the inhibition was 4.38% (inactive). For Cc1ccc(NC2=NC3(CCCC3)N=C(N)N2)c(C)c1, the inhibition was 13.7% (inactive). For Cc1ccc(-c2[nH]ncc2/C=N/n2c(COc3ccccc3)nc3ccccc3c2=O)cc1, the inhibition was -8.67% (inactive). For Cc1nc2ccccc2c(=O)n1/N=C/c1cc(Br)cc(Br)c1O, the inhibition was 9.81% (inactive). For Cc1nc2ccccc2c(=O)n1/N=C/c1cn[nH]c1-c1ccccc1, the inhibition was -0.17% (inactive). In the case of Cc1nc2ccccc2c(=O)n1/N=C/c1ccccc1O, the inhibition was 1.57% (inactive). With COc1ccc(NC(=O)C2CCCN2C(=O)NCc2ccccc2)cc1 (stereo not drawn) the inhibition was -5.86% (inactive). For CSc1cccc(N2CC(C(=O)N(CC(C)C)c3c(N)n(Cc4ccccc4)c(=O)[nH]c3=O)CC2=O)c1 (stereo not drawn), the inhibition was -3.17% (inactive). With CCOc1ccc(C(=O)Nc2nnc(C(C)C)s2)cc1OCC the inhibition was -1.68% (inactive). For COCCN1CCN(C(=O)C2CCC(=O)N(CCc3ccc(Cl)cc3)C2)CC1 (stereo not drawn), the inhibition was -4.1% (inactive). With COc1ccc(Nc2ccnc(Nc3ccc(OC)cc3)n2)cc1 the inhibition was -1.84% (inactive). In the case of O=C(O)c1cccc(Nc2ccnc(Nc3cccc(C(=O)O)c3)n2)c1, the inhibition was 2.42% (inactive). In the case of Nc1ncnc(Nc2ccc(F)cc2)n1, the inhibition was -3.3% (inactive). For c1ccc(Nc2cccc(Nc3ccccc3)n2)cc1, the inhibition was 6.98% (inactive). For Cc1c(C(=O)O)oc2ccc(S(=O)(=O)N3CCCCC3C(=O)O)cc12 (stereo not drawn), the inhibition was -3.93% (inactive). With C/C=C/c1ccc(OCC(O)CN2CCCCC2CC)c(OC)c1 (stereo not drawn) the inhibition was 8.19% (inactive). With S=C1NC2(CCCCC2)NC12CCCCC2 the inhibition was -9.21% (inactive). For Cc1sc2nc(SCC(N)=O)n(-c3ccccc3)c(=O)c2c1C, the inhibition was -0.27% (inactive). With O=C(NNc1nc2ccccc2s1)c1ccc(F)cc1 the inhibition was -6.05% (inactive). With O=C(NNc1nc2cc3c(cc2s1)OCO3)c1cccc(F)c1 the inhibition was -11.1% (inactive). For CC(C)(C)c1ccc(S(=O)(=O)NNC(=O)C2CCN(Cc3cccc(F)c3)CC2)cc1, the inhibition was 6.86% (inactive). In the case of C=CCOC(=O)C1=C(C)NC(SCC(=O)Nc2nccs2)=C(C#N)C1c1ccc(Cl)cc1 (stereo not drawn), the inhibition was 3.36% (inactive). In the case of O=C1Cc2ccccc2Sc2ccc(Cl)cc21, the inhibition was -8.12% (inactive). In the case of c1ccc2c(c1)CC(N1CCCCC1)c1ccccc1S2 (stereo not drawn), the inhibition was 16.3% (inactive). With CC(C)c1ccc2c(c1)C(N1CCNCC1)Cc1ccc(F)cc1S2 (stereo not drawn) the inhibition was 19.3% (inactive). For NC(=O)CCN1CCN(CCOC2Cc3cc(Cl)ccc3Sc3ccccc32)CC1 (stereo not drawn), the inhibition was -4.99% (inactive). For CN1CCN(C2Cc3ccccc3Sc3ccc(Cl)cc32)CC1 (stereo not drawn), the inhibition was -13% (inactive). For CN1CCN(C2Cc3ccccc3Sc3cc(C(F)(F)F)ccc32)CC1 (stereo not drawn), the inhibition was 2.06% (inactive). In the case of CN1Cc2cccc3c2C(Cc2ccccc2S3)C1 (stereo not drawn), the inhibition was -6.53% (inactive). With c1ccc2c(c1)CC(N1CCCCC1)c1ccccc1N2 (stereo not drawn) the inhibition was -3.45% (inactive). In the case of Cc1ccccc1NC(=O)c1ccco1, the inhibition was -6.44% (inactive). In the case of COc1ccc(/C=C2\CCCC3C2=NC(=S)NC3c2ccc(OC)cc2)cc1 (stereo not drawn), the inhibition was -6.47% (inactive). In the case of COc1ccccc1-c1nc(-c2ccc(Br)cc2)no1, the inhibition was 19.9% (inactive). In the case of CC1CCCCN1CCNC(=O)c1ccc2c(c1)N(Cc1cccc(Cl)c1)C(=O)c1ccccc1S2=O (stereo not drawn), the inhibition was -21.9% (inactive). In the case of Cc1ccc(CNC(=O)C2CC(c3ccc(C(F)(F)F)cc3)=NO2)o1 (stereo not drawn), the inhibition was -0.47% (inactive). In the case of CCCc1cc(C(=O)OC)c(NC(=O)OCC)s1, the inhibition was 0.48% (inactive). In the case of COC(=O)CNC(=O)c1ccc(NS(=O)(=O)c2cc([N+](=O)[O-])ccc2Cl)cc1, the inhibition was -1.71% (inactive). For CN(C)C(=O)c1ccc(-n2cnc3ccccc3c2=O)cc1, the inhibition was 6.15% (inactive). With Cc1cc(O)c2c(c1)C(=O)c1cc(O)cc(O)c1C2=O the inhibition was -20.4% (inactive). With COc1cc(NC(=O)c2cccs2)c(C(=O)OCC(=O)NC(=O)NCc2ccccc2)cc1OC the inhibition was -3.62% (inactive). With O=C(COC(=O)c1ccc([N+](=O)[O-])s1)Nc1ccccc1 the inhibition was 4.19% (inactive). With NS(=O)(=O)c1ccc(NC(=O)COC(=O)c2ccc([N+](=O)[O-])s2)cc1 the inhibition was 9% (inactive). With S=c1[nH]nc(COc2ccc(Cl)cc2)n1-c1ccc(Cl)cc1 the inhibition was 2.37% (inactive). For Cc1ccc(N=Nc2ccc(O)c3ncccc23)cc1, the inhibition was -8.35% (inactive). In the case of Cc1ccccc1N=Nc1ccc(O)c2ncccc12, the inhibition was -0.137% (inactive). For CCOc1ccc(N(CC(=O)NC2CCCCC2)C(=O)CCC(=O)Nc2cc(C)ccn2)cc1, the inhibition was 2.46% (inactive). In the case of COc1ccc(C(CCNCc2ccc(N(C)C)cc2)c2ccccc2)cc1 (stereo not drawn), the inhibition was 6.13% (inactive). With COc1ccc(C(CCN)c2ccc3c(c2)OCO3)cc1 (stereo not drawn) the inhibition was -14.2% (inactive). In the case of Cc1ccccc1OCCN1C(=O)c2ccccc2C1=O, the inhibition was -6.01% (inactive). For CCCNC(=O)COC(=O)c1ccc(S(=O)(=O)N2CCCCCC2)cc1, the inhibition was -7.39% (inactive). With CCCCCCCCCC(=O)N1CCN(c2cc3c(cc2F)c(=O)c(C(=O)O)cn3CC)CC1 the inhibition was -9.96% (inactive). For CCCCCCC(=O)N1CCN(c2cc3c(cc2F)c(=O)c(C(=O)O)cn3CC)CC1, the inhibition was -12.4% (inactive). In the case of C=CCNC(=S)N1CCN(c2ncc3c(=O)c(C(=O)O)cn(CC)c3n2)CC1, the inhibition was -7.57% (inactive). With CCCCCCCCC(=O)N1CCN(c2cc3c(cc2F)c(=O)c(C(=O)O)cn3CC)CC1 the inhibition was -9.35% (inactive). In the case of CCCCCCCC(=O)N1CCN(c2cc3c(cc2F)c(=O)c(C(=O)O)cn3CC)CC1, the inhibition was 9.58% (inactive). With CCn1cc(C(=O)O)c(=O)c2cnc(N3CCN(C(=S)Nc4ccccc4)CC3)nc21 the inhibition was 7.15% (inactive). With Cn1ccnc1SCC(=O)NC1CCCC1 the inhibition was -6.69% (inactive). In the case of Cc1cccc2cc(CN(C(=O)c3cccc([N+](=O)[O-])c3)C(C)C)c(=O)[nH]c12, the inhibition was -4.34% (inactive). For COc1ccc(NC(=O)c2nc3nc(C)cc(C(F)F)n3n2)cc1OC, the inhibition was -3.09% (inactive). In the case of CC(C)(C)c1ccc(CS(=O)(=O)CC2(O)CCN(C(=O)c3cccc(C(F)(F)F)c3)CC2)cc1, the inhibition was -0.12% (inactive). With CS(=O)(=O)c1ccc(Cl)c(NC(=O)COC(=O)Cc2c[nH]c3ccccc23)c1 the inhibition was -1.58% (inactive). In the case of Cc1cc(N(CCO)CCO)ccc1N=Nc1cc(F)ccc1F, the inhibition was 22.3% (inactive). For CCCOc1cccc(C(=O)Nc2cccc3ncccc23)c1, the inhibition was -5.81% (inactive). For CCOc1ccc(S(=O)(=O)N2CCN(C(=O)c3sccc3C)CC2)cc1, the inhibition was -3.32% (inactive). In the case of CCCCCCn1cc(C(=O)O)c(=O)c2cc(F)c(N3CCN(C(=O)OCC)CC3)cc21, the inhibition was -8.26% (inactive). For CCOC(=O)c1cn(CC)c2cc(N3CCCCC3)c(F)cc2c1=O, the inhibition was -24.8% (inactive). For CCCCCCn1cc(C(=O)O)c(=O)c2cc(F)c(N3CCN(C)CC3)cc21, the inhibition was -6.43% (inactive). For CCCCNc1nnc(SCC(=O)N2CCN(S(=O)(=O)c3ccc4ccccc4c3)CC2)s1, the inhibition was -3.79% (inactive).
